In PubChem BioAssay (NCI):
This is part of a sample that, as a whole, favours compounds with a hit. Of some 79,000 tested, about 15% had one in any assay. Calls of active or inactive are those of the source. No stated cut-off is given here; in the data, active means growth inhibition above about 70%; inactive means the rest.

Key:
[1] = NCI Yeast Anticancer Drug Screen. Data for the rad50 strain (AID 155);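 further: 0% = growth of vehicle-only cultures of the same strain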; conditions: S. cerevisiae rad50 strain growth inhibition; at 50.0 µM; stronger effect = higher value
Procedure, shortened: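 Growth of the mutant yeast was measured after compound exposure and referenced to vehicle-treated cultures.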

[2] = NCI Yeast Anticancer Drug Screen. Data for the mec2-1 strain (AID 157); conditions: S. cerevisiae mec2-1 strain, at 50.0 µM, stronger effect = higher value
Procedure, shortened: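 Using mec2-1 yeast: add compound, measure growth, express inhibition versus vehicle-treated cultures.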

[3] = NCI Yeast Anticancer Drug Screen. Data for the sgs1 mgt1 strain (AID 161);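 further: 0% = growth of cultures given vehicle only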; conditions: S. cerevisiae sgs1 mgt1 strain, at 50.0 µM, stronger effect = higher value
Procedure, shortened: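 Compounds are added to genetically altered yeast, and growth is compared with cultures given vehicle alone to give percent inhibition.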

[4] = NCI Yeast Anticancer Drug Screen. Data for the cln2 rad14 strain (AID 165);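 further: 0% = growth equal to vehicle treated cultures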; conditions: S. cerevisiae cln2 rad14 strain, at 50.0 µM, stronger effect = higher value
Procedure, shortened: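 Yeast strain cln2 rad14, bearing defects in cell cycle control and DNA repair, serves as the test system; values reflect growth inhibition compared with vehicle.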

[5] = NCI Yeast Anticancer Drug Screen. Data for the bub3 strain (AID 167); conditions: S. cerevisiae bub3 mutant strain, at 50.0 µM, stronger effect = higher value
Procedure, shortened: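 Whole-cell yeast assay. The mutant strain was incubated with compounds, and growth inhibition was determined by comparison with vehicle-treated cells.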

[6] = NCI Yeast Anticancer Drug Screen. Data for the mlh1 rad18 strain (AID 175); conditions: S. cerevisiae mlh1 rad18 strain growth inhibition; at 50.0 µM; stronger effect = higher value
Procedure, shortened: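 Steps: expose repair-defective yeast to compound; measure growth; express inhibition against vehicle-treated controls.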

Measured: growth inhibition

Cc1c(C)c(O)c(C)c(C)c1O
inactive: [1] -8.8% | [2] -17.1% | [3] -4.85% | [4] -13.2% | [5] 6.85% | [6] 11.4%

CCOC(=O)C(=O)c1cn(C)c(=O)n(C)c1=O
inactive: [1] 12.1% | [2] 2.85% | [3] 1.3% | [4] 3.8% | [5] 0.9% | [6] 10.6%

OCCCN1CCN(CCO)CC1
inactive: [1] -42% | [2] -14.8% | [3] -12.7% | [4] -48.9% | [5] 4.25% | [6] -2.25%

CCN(CC)c1ccc(/C=N\N(C)C)cc1
inactive: [1] 0.2% | [2] -13.2% | [3] -4.8% | [4] -48.1% | [5] -1.65% | [6] -6.55%

CC(=O)OC1OC(C)C(OC(=O)c2ccccc2)C1OC(C)=O (stereo unspecified)
inactive: [1] 21.1% | [2] -3.15% | [3] 2.3% | [4] -1.25% | [5] 6.25% | [6] 33.6%

N#CC1(Cc2ccccc2[N+](=O)[O-])c2ccccc2C2C(N1C(=O)c1ccccc1)C2(Cl)Cl (stereo unspecified)
inactive: [1] -2.5% | [2] 23.7% | [3] 9.7% | [4] -4.3% | [5] 3.15% | [6] 6.95%

O=C(Nc1cccc(Cl)c1)OCc1ccccn1
inactive: [1] 37.6% | [2] 8.15% | [3] 6.9% | [4] -21.5% | [5] -0.95% | [6] 22.1%

C=C1CCc2ccccc2C1=O
inactive: [1] 23.4% | [2] -4% | [3] 4.25% | [4] -5.55% | [5] 7.15% | [6] 13.6%

C=CCNC(=O)/C=C/C
inactive: [1] 1.95% | [2] 0.65% | [3] -2.1% | [4] 1.8% | [5] 9.75% | [6] -4.35%

Cn1c2ccccc2c2nnc(N/N=C/c3cccs3)nc21
inactive: [1] -15.6% | [2] -9.2% | [3] -9.6% | [4] -32.2% | [5] -10.6% | [6] 10.7%

CC(C)COC(=O)N1N=NC2C3OC(CC3=O)C21 (stereo unspecified)
inactive: [1] -4.7% | [2] -17.1% | [3] -8.1% | [4] 8.8% | [5] -13.2% | [6] -15.7%

O=C(O)/C=C/C(=O)Nc1ccc(C(=O)O)cc1
inactive: [1] 22.9% | [2] -27.3% | [3] 10.2% | [4] 7.6% | [5] -20.9% | [6] -3.7%

O=C(O)CN=CC(O)C(O)C(O)C(O)CO (stereo unspecified)
inactive: [1] -9.8% | [2] -3.8% | [3] 3.9% | [4] 4.4% | [5] 9.15% | [6] -2.45%

NC(=O)c1csc(Nc2csc(N)n2)n1
inactive: [1] -6.05% | [2] -15.5% | [3] -6.35% | [4] -13.6% | [5] 18.8% | [6] -26.6%

C1=[N+](c2ccccc2)CCN1c1ccccc1
inactive: [1] -0.7% | [2] -18.9% | [3] -22.1% | [4] -27.3% | [5] -32.1% | [6] -20.5%

COc1cccc(-c2ccccc2)c1
inactive: [1] 7.35% | [2] 10.9% | [3] -11.3% | [4] 3.2% | [5] 14.6% | [6] -16.6%

COc1cc(/C=C/Cc2cc3c(cc2OCCO)OCO3)cc(OC)c1OC
inactive: [1] -1.05% | [2] 0.3% | [3] 7.6% | [4] -11.7% | [5] -4.65% | [6] 19.6%

Nc1ccc(C(=O)NN2C(=O)C(Cl)C2c2cccc(O)c2)cc1 (stereo unspecified)
inactive: [1] -4.45% | [2] -41.7% | [3] -35.1% | [4] -14.2% | [5] 4.3% | [6] -6.55%

CN(C)c1nc(=O)c2c(ccc3ccccc32)o1
inactive: [1] 26.2% | [2] 24.3% | [3] 7.6% | [4] 14.7% | [5] 0.55% | [6] -3.7%

Nc1ccccc1NC1CCN(Cc2ccccc2)CC1
inactive: [1] 27.2% | [2] -3.35% | [3] 25.8% | [4] 33.5% | [5] 22.9% | [6] 19.1%

O=c1[nH]c2cc(Cl)ccc2nc1/C(=N\O)C(O)c1cccc([N+](=O)[O-])c1 (stereo unspecified)
inactive: [1] 6.7% | [2] -9.55% | [3] -7.75% | [4] 11.9% | [5] -5.1% | [6] -13.2%

Cc1cc(C)c(C2=[N+]([O-])ON3CCc4ccccc4C23)c(C)c1 (stereo unspecified)
inactive: [1] 1.5% | [2] -7.7% | [3] -3.05% | [4] 4.5% | [5] -5.3% | [6] -3.2%

C/C(=N/NC(N)=O)c1ccccc1Cl
inactive: [1] -3.75% | [2] 3.5% | [3] -14.9% | [4] -20.4% | [5] -6.7% | [6] 12.8%

O=C(O)CNc1ccc(C(=O)O)cc1
inactive: [1] -20.9% | [2] -10.1% | [3] -11.3% | [4] 41.1% | [5] -51.7% | [6] -11.7%

O=C(O)C1NCCC1Oc1ccccc1 (stereo unspecified)
inactive: [1] -3.9% | [2] -3.7% | [3] -16% | [4] -12.8% | [5] -1.5% | [6] 2.65%

N#Cc1cnsc1
inactive: [1] -4.15% | [2] 2.65% | [3] 4.75% | [4] 3.55% | [5] 12.4% | [6] -26.8%

CCOC(=S)SCC(=O)c1ccc(Br)cc1
active: [2] 70.5% | [6] 83.5%
inactive: [1] 67% | [3] 66.8% | [4] -7.5% | [5] 55.2%

CCCC(=O)n1[nH]c(=O)n(-c2ccc(Cl)cc2)c1=O
inactive: [1] 5.15% | [2] -12.3% | [3] 19.8% | [4] 3.25% | [5] -2.1% | [6] -10.3%

C=C1C(=O)O[C@H]2C1[C@H](OC(=O)/C(C)=C\COC(C)=O)C[C@]1(CO1)[C@@H]1[C@H](O)[C@H]3O[C@@]3(C)[C@@H]12 (stereo partly specified)
inactive: [1] -5.95% | [2] -26.4% | [3] -13% | [4] -1% | [5] -52% | [6] -2.05%

N#CC(=C1CCCCC1)c1ccccc1
inactive: [1] -14.1% | [2] -21.2% | [3] -21.6% | [4] -5.75% | [5] -15.9% | [6] -27.1%

C=CCCCCCCCCCCCCCC
inactive: [1] -0.85% | [2] -2.3% | [3] -4% | [4] 10% | [5] -7.5% | [6] 26.9%

O=C(NC1CC1)C1CC1
inactive: [1] -20.2% | [2] -12.8% | [3] -1.45% | [4] -17.4% | [5] 1.7% | [6] -1.35%

CNc1ncnc2c1cnn2-c1ccc(Cl)cc1
inactive: [1] -15.8% | [2] -6.85% | [3] -6.75% | [4] -37.4% | [5] 0.3% | [6] 4.25%

Cc1ccc(CO)c(O)c1
inactive: [1] 8.65% | [2] -7.25% | [3] -5.55% | [4] 6.4% | [5] 3.75% | [6] 2.15%

COc1cccc(C2c3cc4c(cc3OC(C)(O)C2C)OCO4)c1OC (stereo unspecified)
inactive: [1] 22.6% | [2] 4.05% | [3] 39.5% | [4] 13.9% | [5] 24.8% | [6] 21.6%

CC(=O)Nc1nnc(S(C)(=O)=O)s1
inactive: [1] -29.6% | [2] -29% | [3] -55.6% | [4] 7.25% | [5] -36.9% | [6] -33%

CCOc1ccc(N2C(=O)NC3(c4ccccc4)N(C)C(=O)N(C)C23c2ccccc2)cc1 (stereo unspecified)
inactive: [1] -2.7% | [2] -7.95% | [3] 13.8% | [4] 1.3% | [5] 17.1% | [6] -16.8%

CN=NN(C)C(=O)NC
inactive: [1] -11.9% | [2] 0.7% | [3] 10.1% | [4] -13% | [5] -25% | [6] 30.4%

CC(C)(C)C(=O)C[n+]1ccccc1
inactive: [1] 3.85% | [2] -6.45% | [3] 8.45% | [4] -15% | [5] 5.35% | [6] 15.2%

CN1CC(=O)N(C(=O)c2ccccc2)C1=N
inactive: [1] -6.6% | [2] -17.2% | [3] -6.4% | [4] -17.9% | [5] -2.15% | [6] 9.55%

C=C(C)c1ccc(F)cc1
inactive: [1] 3.9% | [2] -7.5% | [3] -1.65% | [4] 4.2% | [5] -2.05% | [6] 0.55%
